Assay outcomes (PubChem BioAssay)
Giardia FBPA inh-1: Giardia lamblia aldolase inhibition. A8B2U2. purified Giardia FBPA. Potency, µM (top dose mostly 59.6 µM), inactives show at the top dose activity, negative = inhibition, actives largely listed as inhibitors. actives 0.71% (n = 290,000); also: potency is read from the fitted curve at half-maximal effect; nearly all actives have a fitted effect of over 55% in size
Target sequence (A8B2U2 whole entry, looked up): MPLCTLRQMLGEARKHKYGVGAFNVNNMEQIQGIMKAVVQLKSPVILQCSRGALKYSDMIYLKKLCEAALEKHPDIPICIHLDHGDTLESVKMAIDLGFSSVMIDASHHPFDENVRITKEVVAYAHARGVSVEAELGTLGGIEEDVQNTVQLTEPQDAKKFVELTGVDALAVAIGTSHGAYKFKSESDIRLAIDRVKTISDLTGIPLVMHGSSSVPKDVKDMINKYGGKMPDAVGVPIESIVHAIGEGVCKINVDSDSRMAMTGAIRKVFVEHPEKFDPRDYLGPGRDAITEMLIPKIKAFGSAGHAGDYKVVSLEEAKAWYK
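40 nM FBPA preincubated 10 min at RT with compound (up to 57.5 uM final), then substrate plus GAPDH/TPI/NAD/arsenate coupling and diaphorase/resazurin added. Fluorescence read after 20 min at RT, 525/598 nm.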
HCV inh: HCV inhibition | Potency, µM (series often up to 41.8 µM), for inactives: top-dose activity change, negative = inhibition, actives largely listed as inhibitors | AID 651820 | actives 3.4% (n = 340,000) | Huh7.5.1 HCVcc-Cre infection, luciferase reporter, 44 h; also: potency is read from the fitted curve at half-maximal effect
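Antiviral activity was scored by luciferase reporter output from cells infected with HCVcc-Cre (~0.5 moi) in presence of compound, 44 h infection period, cells seeded 1,000/well 4 h prior.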
Vaccinia mCherry: vaccinia inhibition (mCherry reporter); actives 0.63% (n = 310,000); Vaccinia virus mCherry reporter infection, fluorescence; AID 720579; Potency, µM (top dose mostly 36.5 µM), without a hit: top-dose activity change, negative = inhibition, most hits filed as inhibitors; calls by dose curve; tested in A549 cells; also: potency is read from the fitted curve at half-maximal effect; nearly all actives have a fitted effect of over 35% in size
HCMV inh: human cytomegalovirus inhibition; HFF cells, HCMV-luciferase reporter, 72 h; stronger effect = lower value; activity change, negative = inhibition, % at 57.5 µM; actives 4.5% (n = 410,000); AID 1259415; in the data active = activity change below about -60%; inconclusive = no clear call, values can overlap the other calls; inactive = above about -39%
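Screen run at 2 compound doses on HFFs infected with reporter HCMV, MOI 1 PFU/cell. Luciferase activity from cell lysates at 72 h post infection gave inhibition relative to buffer-only and Salinomycin wells.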
VACV Venus inh: vaccinia inhibition (Venus reporter) | actives 0.46% (n = 330,000) | AID 720580 | Potency, µM (series often up to 36.5 µM), for inactives: top-dose activity change, negative = inhibition, actives largely listed as inhibitors | Vaccinia virus Venus reporter expression, fluorescence; calls by dose curve; tested in A549 cells; also: potency is read from the fitted curve at half-maximal effect; nearly all actives have a fitted effect of over 30% in size
FMDV inh: blocks foot and mouth disease virus | FMDV antiviral cell-based qHTS | Potency, µM (highest dose often 57.9 µM), for inactives: at the highest dose activity change, negative = inhibition, hits mostly inhibitors | actives 1.2% (n = 410,000) | AID 1159524; calls by dose curve; tested in HEK293T cells; also: read-out not given here; potency is read from the fitted curve at half-maximal effect; nearly all actives have a fitted effect of over 45% in size
Giardia growth: inhibitors of Giardia lamblia growth. shares compounds with Giardia FBPA inh-1. Giardia lamblia trophozoite growth inhibition. Potency, µM (series often up to 57.5 µM), without a hit: at the highest dose activity change, negative = inhibition, usual class: inhibitors. actives 5% (n = 1,500). AID 2785;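 also: potency is read from the fitted curve at half-maximal effect; trophozoites exposed to compound for 48 h at 37 °C; nearly all actives have a fitted effect of over 70% in size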
Mammal cell tox: toxic to mammalian cells in Giardia aldolase counter-screen; shares compounds with Giardia FBPA inh-1; mammalian cell viability counter-screen, qHTS; Potency, µM (top dose mostly 57.5 µM), inactives show top-dose viability change, negative = toxicity, usual class: inhibitors; actives 4% (n = 1,500);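 also: Chinese hamster ovary cells used as mammalian cytotoxicity surrogate; viability measured as cellular ATP by luminescence; potency is read from the fitted curve at half-maximal effect; compound exposure lasted 48 h before reading; nearly all actives have a fitted effect of over 60% in size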
Giardia FBPA inh-2: confirmation of Giardia fructose-bisphosphate aldolase inhibitors; shares compounds with Giardia FBPA inh-1; purified Giardia aldolase enzyme activity, qHTS; Potency, µM (series often up to 57.5 µM), for the others: at the top dose activity change, negative = inhibition, usual class: inhibitors; actives 5% (n = 1,500); also: potency is read from the fitted curve at half-maximal effect; nearly all actives have a fitted effect of over 45% in size
Rabbit FBPA inh: rabbit FBP aldolase inhibition by Giardia aldolase hits; Potency, µM (doses to about 57.5 µM), inactives show at the top dose activity, negative = inhibition, usual class: inhibitors; AID 2794; shares compounds with Giardia FBPA inh-1; Rabbit muscle FBPA enzyme inhibition, selectivity counter-screen; actives 4% (n = 1,500); also: potency is read from the fitted curve at half-maximal effect; nearly all actives have a fitted effect of over 60% in size
Target sequence (P00883 whole entry, looked up): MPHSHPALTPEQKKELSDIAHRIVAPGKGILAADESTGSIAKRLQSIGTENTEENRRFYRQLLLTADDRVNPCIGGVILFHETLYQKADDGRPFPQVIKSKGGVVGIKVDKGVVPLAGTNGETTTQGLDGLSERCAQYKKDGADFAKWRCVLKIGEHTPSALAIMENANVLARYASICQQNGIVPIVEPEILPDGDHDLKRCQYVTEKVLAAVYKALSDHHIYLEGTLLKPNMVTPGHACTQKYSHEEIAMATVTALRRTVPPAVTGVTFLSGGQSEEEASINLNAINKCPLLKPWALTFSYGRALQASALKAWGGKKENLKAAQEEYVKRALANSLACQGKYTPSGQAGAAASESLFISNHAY
GAPDH coupling: GAPDH inhibition flagged for Giardia aldolase hits; GAPDH coupling enzyme counterscreen, biochemical, qHTS; AID 2795; Potency, µM (doses to about 57.5 µM), inactives show at the highest dose activity change, negative = inhibition, most hits filed as inhibitors; actives 6% (n = 1,500); shares compounds with Giardia FBPA inh-1; also: potency is read from the fitted curve at half-maximal effect; nearly all actives have a fitted effect of over 55% in size
Numbers without * were called inactive; i = inactive; u = inconclusive; x = not tested or not shown; [ ] = dose if it differs, or a comment. Compounds with a hit are over-represented: about 7.5% of the library has one in this group of screens. Unless noted, calls follow the shape of the dose curve; as a rule, active = well fitted curve in the direction sought with a large enough effect; inconclusive = small, poorly fitted or top-dose-only effect, or another doubt; inactive = no such curve, though single readings can be large; an effect the other way counts as inactive or inconclusive. % is scaled to controls: 0 for no effect and ±100 for the full control effect.

SMILES | Giardia FBPA inh-1 | HCV inh | Vaccinia mCherry | HCMV inh | VACV Venus inh | FMDV inh | Giardia growth | Mammal cell tox | Giardia FBPA inh-2 | Rabbit FBPA inh | GAPDH coupling
Cc1nc(NC(=O)CN2CCN(c3ccccc3F)CC2)sc1C(=O)N(C)C | 3.2µM* | 14% | x | 15 | x | -7% | 0%[10.4 µM] | -1% | 4% | 5% | -13%
Cc1cc(=O)[nH]c(N2CCCCC2)n1 | x | 37% | -11% | -28 | -1% | -22% | x | x | x | x | x
COc1ccc(CNc2ncc(-c3ccccc3)n2C)cc1 | 18µM* | 17% | x | -16 | x | 21% | -18% | 25% | 1% | 1% | 9%
COc1ccc(NC(=O)c2cc(-c3cc(F)ccc3OC)n[nH]2)cc1OC | x | x | 3% | -21 | -9% | -4% | x | x | x | x | x
CC1=CC=CN2C1=NC(=O)CC2(C)C(=O)N(CC(=O)NC1CCCC1)c1cc(C)cc(C)c1 (centres undefined) | 3% | -5% | x | -38 | x | -5% | x | x | x | x | x
Cc1ccc(-c2c[nH]c(=S)n2-c2ccccc2)cc1 | -1% | 7% | x | -36 | x | -11% | x | x | x | x | x
COc1ccc(OC)c(CNc2ncc(-c3cccc([N+](=O)[O-])c3)n2C)c1 | 28µM* | -7% | x | -25 | x | -10% | u | -3% | -6% | 1% | 4%
COc1ccc(N2CCN(C(=O)COCc3cc(-c4ccc5c(c4)OCO5)on3)CC2)cc1 | -12% | 0% | -17% | -13 | -21% | -16% | x | x | x | x | x
CC(=O)NC(C)(c1ccccc1)c1nc(-c2ccc(F)c(Cl)c2)cs1 (centres undefined) | x | x | i | 62 | -2% | -3% | x | x | x | x | x
COc1cc(/C=N/n2c(=S)[nH]nc(C)c2=O)cc([N+](=O)[O-])c1O | 16µM* | 1% | -2% | -4 | -7% | 3% | u | -4% | 2% | -9% | 4%
CSc1cccc(NC(=S)N2CCC(N(C)C3CCCCC3)CC2)c1 | 13µM* | -26% | u | -28 | -19% | -19% | u | -8% | -5% | -2% | 3%
Cc1nccn1CC1CCc2c(c3ccccc3n2C)C1=O (centres undefined) | 20µM* | u | -1% | u | -16% | -9% | 11%[10.4 µM] | -1% | 5% | 4% | 16%
O=C(Cn1ncc2c([nH]c3ccccc32)c1=O)Nc1ccc(CN2CCCCC2)cc1 | 1% | u | x | x | x | -1% | x | x | x | x | x
N#Cc1ccc(C(=O)Nc2cc(-c3ccc(F)cc3)nn2-c2ccccc2)cc1 | x | u | i | 1 | -27% | -19% | x | x | x | x | x
Cc1ccc(OCCCN2CCOCC2)cc1 | 20µM* | 22% | i | 6 | -18% | 29% | u | -10% | 10% | 3% | 7%
OCC1OC(n2cnc3c(=S)nc[nH]c32)C(O)C1O (centres undefined) | 4.5µM* | x | u | x | -28% | -13% | u | 6.3µM* | 2% | 2% | -6%
CC1(C)OC2C(CO)OC(n3cnc4c(=S)nc[nH]c43)C2O1 (centres undefined) | 4.5µM* | 16% | -7% | -3 | -15% | -19% | -25%[38.3 µM] | u | -4% | -2% | 1%
Cc1cc(=O)n2cccc(O)c2n1 | 20µM* | u | -4% | -18 | -7% | -23% | 126% | -2% | -28% | u | u
Nc1nc(=S)c2ncn(C3OC(CO)C(O)C3O)c2[nH]1 (centres undefined) | 6.3µM* | -24% | -26% | -11 | -15% | -5% | 3%[10.4 µM] | 2% | 1% | 2% | 1%
CC(=O)Nc1ccc(NC(=O)C/C(C)=N/NC(N)=S)cc1 | 16µM* | 0% | x | -3 | x | -16% | -14% | 9% | -2% | 7% | 4%
Cc1cc(N2CCN(c3ccccc3)CC2)n2cnnc2n1 | x | x | -10% | -32 | -17% | 0% | x | x | x | x | x
Cc1cnc(-n2ncc(C(=O)NCCN3CCOCC3)c2C2CC2)nc1-c1cccs1 | x | x | -2% | x | -17% | 5% | x | x | x | x | x
CC(=O)Nc1cccc(/C(C)=N/NC(N)=S)c1 | 18µM* | -21% | -13% | 57 | -5% | 11% | 14% | -20% | 7% | 3% | 7%
COc1ccccc1-n1cnc2c(c1=O)c1nc3ccccc3nc1n2CCc1ccccc1 | 1% | 4% | -9% | u | -10% | -28% | x | x | x | x | x
CC1=C(C#N)C(=O)N(C2CCS(=O)(=O)C2)C(=O)/C1=C\c1ccc(C)o1 (centres undefined) | 13µM* | x | x | x | x | x | 47% | 5% | u | u | u
SMILES | Giardia FBPA inh-1 | HCV inh | Vaccinia mCherry | HCMV inh | VACV Venus inh | FMDV inh | Giardia growth | Mammal cell tox | Giardia FBPA inh-2 | Rabbit FBPA inh | GAPDH coupling
O=S(=O)(NCc1ccccc1)c1cc(Br)ccc1Br | x | x | x | -27 | x | x | x | x | x | x | x
Cn1c(-c2ccc(F)cc2)cnc1NCc1ccccc1F | 28µM* | -1% | x | 15 | x | 52% | -9%[10.4 µM] | 2% | 1% | 3% | 11%
C(=NN1CCCCCC1)c1cccc2ccccc12 | x | 12% | -9% | -20 | -3% | 44% | x | x | x | x | x
Cc1ccc(C)c(/C=N/Nc2nc3ccccc3c(=O)n2O)c1 | 16µM* | -1% | -5% | 17 | -11% | 30% | u | -6% | -20% | -11% | -15%
CNC(=O)c1ccc2c(c1)N=C(C)c1cc(C)ccc1S2 | x | x | -21% | 4 | -16% | -9% | x | x | x | x | x
O=C(Oc1c(CN2CCOCC2)cc(Cl)c2cccnc12)c1ccccc1F | 16µM* | u | 7.9µM* | -85* | 10µM* | -16% | 7.9µM* | 7.9µM* | u | u | -27%
CCC(C)c1ccccc1NC(=O)C(C)N(C)Cc1cccc(OC)c1 (centres undefined) | 20µM* | u | -6% | u | -17% | u | u | 2% | 2% | 0% | 5%
O=c1cc2oc3cc(O)c(O)cc3c(-c3ccccc3O)c-2cc1O | 16µM* | -27% | 320% | x | i | 0% | -20% | 8% | u | -6% | 10%
O=C(CN1CCN(S(=O)(=O)c2ccc(F)cc2)CC1)Nc1ccc2c(c1)OCCO2 | x | -16% | x | -12 | -14% | 0% | x | x | x | x | x
